Calls of active or inactive are those of the source.
Columns and labels:
[1] = binders of probe aFSTL3 on microarray, primary screen, stem cell growth factor project, biochemical, small-molecule microarray, fluorescence 635/667 (AID 1064); settings: higher = more signal;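 note: measures binding of the biotinylated anti-FSTL3 antibody to printed compounds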
[2] = binders from COS7 lysate, DM2A8 probe, primary screen, torsin A project, cell lysate, small-molecule microarray, fluorescence 635/667 (AID 1065); settings: higher = more signal, COS7 lysate expressing mutant human TOR1A
[3] = binders of probe aFGF2 on microarray, primary screen, stem cell growth factor project, biochemical, small-molecule microarray, fluorescence 635/667 (AID 1067); settings: higher = more signal;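 note: measures binding of biotinylated aFGF2 protein to printed compounds on slides; z-score merges feature fluorescence and signal-to-noise across triplicate slides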
[4] = binders of probe aFGF10 on microarray, primary screen, stem cell growth factor project, biochemical, small-molecule microarray, fluorescence 635/667 (AID 1071); settings: higher = more signal;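 note: score merges 667 nm spot intensity and signal to noise from triplicate slides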
[5] = target: Neurogenic locus notch homolog protein 2 (Homo sapiens) (UniProt Q04721); experiment: Notch2 binders on small-molecule microarrays, primary screen, biochemical, small-molecule microarray, 635 nm fluorescence, stem cell growth factors (AID 1073); settings: Notch2 binding, higher = more signal
[6] = target: Pro-neuregulin-1, membrane-bound isoform (Homo sapiens) (UniProt Q02297); experiment: NRG1 binders on small-molecule microarrays, primary screen, psychiatric disease protein project, biochemical, small-molecule microarray, fluorescence 635/667 (AID 1075); settings: NRG1 binding, 635 nm fluorescence, higher = more signal;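 note: score combines 667 nm spot fluorescence with signal to noise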
[7] = system: Neuregulin-1 EGF-like domain; experiment: binders of neuregulin-1 EGF-like domain, primary screen, biochemical, small-molecule microarray, 635 nm fluorescence (AID 1081); settings: small-molecule microarray binding, higher = more signal;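 note: binding of the protein to compounds printed on small-molecule microarray slides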
[8] = FRG1 promoter luciferase signal modulators, primary screen, FRG1 inhibition for FSHD, cell-based, C2C12 myotubes, firefly/Renilla luciferase, luminescence (AID 1084); settings: higher = more signal, called active from +8 up or from −8 down
[9] = binders of probe aFST on microarray, primary screen, stem cell growth factor project, biochemical, small-molecule microarray, fluorescence 635/667 (AID 1086); settings: higher = more signal;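 note: score merges 667 nm fluorescence with signal-to-noise of each printed compound spot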
[10] = binders of probe aHhip on microarray, primary screen, stem cell growth factor project, biochemical, small-molecule microarray, fluorescence 635/667 (AID 1087); settings: higher = more signal;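 note: score merges spot fluorescence at 667nm with spot signal to noise ratio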
[11] = system: PRMT1 (protein arginine N-methyltransferase 1); experiment: PRMT1 binders on small-molecule microarrays, primary screen, biochemical, small-molecule microarray, 635 nm fluorescence (AID 1088); settings: small-molecule microarray binding, higher = more signal;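 note: binding of Prmt1 protein to compounds spotted on small-molecule microarray slides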
[12] = yeast growth modulation, basal conditions, primary screen, YJM789 clinical isolate, OD600, 24 h (AID 1089);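 note: growth of clinical yeast isolate S. cerevisiae YJM 789 seeded 1000 cells per well; test concentration not given here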; settings: S. cerevisiae YJM789 growth, higher = more signal, called active from +8 up or from −8 down
[13] = fission yeast growth modulation, primary screen, strain 972, OD600, 24 h, no modulator (AID 1090);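 note: basal condition with compound alone and no growth modifier present; test concentration not given here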; settings: S. pombe 972 growth, higher = more signal, called active from +8 up or from −8 down
[14] = S. cerevisiae growth modulation with rapamycin, primary screen, strain BY4716, OD600, 96 h (AID 1091); settings: higher = more signal, called active from +8 up or from −8 down; note: test concentration not given here
[15] = target: Torsin-1A-interacting protein 2 (Homo sapiens) (UniProt Q8NFQ8); experiment: LULL1 binders on small-molecule microarray, primary screen, cell lysate, human LULL1 lysate, 635/667 nm fluorescence (AID 1092); settings: hLULL1 lysate binding, 635 nm fluorescence, higher = more signal;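 note: probe is lysate of COS7 cells overexpressing human LULL1; score merges per-feature 667 nm fluorescence with signal-to-noise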
[16] = E. coli growth modulation, two-sided OD650, primary screen, E. coli filamentation project, strain DRC41, 24 h (AID 1093); settings: OD650, 24 h, higher = more signal, called active from +8 up or from −8 down;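 note: MC1000 strain lacking acrAB efflux and sulA so SOS filamentation is blocked; test concentration not given here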
[17] = small-molecule microarray binders of probe aLefty2, primary screen, biochemical, biotinylated probe, 635/667 nm fluorescence (AID 1094); settings: higher = more signal;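 note: score merges spot fluorescence near 667 nm with spot signal-to-noise ratio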
[18] = system: Noggin (protein binding on small-molecule microarray); experiment: Noggin binders on small-molecule microarray, primary screen, biochemical, 635/667 nm fluorescence (AID 1095); settings: 635 nm fluorescence, higher = more signal;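 note: score merges 667 nm feature fluorescence with signal to noise over triplicate slides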
[19] = target: Neurogenic locus notch homolog protein 3 (Homo sapiens) (UniProt Q9UM47); experiment: NOTCH3 binders on small-molecule microarray, primary screen, biochemical, 635/667 nm fluorescence (AID 1096); settings: NOTCH3 binding, 635 nm fluorescence, higher = more signal
[20] = small-molecule microarray binders of probe aEGFR, primary screen, biochemical, biotinylated probe, 635/667 nm fluorescence (AID 1097); settings: higher = more signal;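 note: probe is a biotinylated anti-EGFR antibody binding compounds printed on slides; score combines fluorescence near 667 nm and signal to noise of each spot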

Chain of Torsin-1A-interacting protein 2 (Homo sapiens) (Q8NFQ8 whole entry, looked up): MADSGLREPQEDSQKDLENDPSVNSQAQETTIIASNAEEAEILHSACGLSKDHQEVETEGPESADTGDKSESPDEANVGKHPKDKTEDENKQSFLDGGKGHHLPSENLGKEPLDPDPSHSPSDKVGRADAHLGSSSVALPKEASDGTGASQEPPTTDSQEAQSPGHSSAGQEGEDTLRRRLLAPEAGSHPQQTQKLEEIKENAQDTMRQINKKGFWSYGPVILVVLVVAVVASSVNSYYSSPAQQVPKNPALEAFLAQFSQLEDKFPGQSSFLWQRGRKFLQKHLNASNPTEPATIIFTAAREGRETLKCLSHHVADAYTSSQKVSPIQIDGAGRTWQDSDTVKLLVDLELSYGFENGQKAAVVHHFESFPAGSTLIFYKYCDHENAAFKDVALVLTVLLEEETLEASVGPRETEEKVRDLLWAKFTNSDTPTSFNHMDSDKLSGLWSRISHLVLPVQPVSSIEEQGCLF
Chain of Pro-neuregulin-1, membrane-bound isoform (Homo sapiens) (Q02297 whole entry, looked up, the tested form may be a part, canonical isoform): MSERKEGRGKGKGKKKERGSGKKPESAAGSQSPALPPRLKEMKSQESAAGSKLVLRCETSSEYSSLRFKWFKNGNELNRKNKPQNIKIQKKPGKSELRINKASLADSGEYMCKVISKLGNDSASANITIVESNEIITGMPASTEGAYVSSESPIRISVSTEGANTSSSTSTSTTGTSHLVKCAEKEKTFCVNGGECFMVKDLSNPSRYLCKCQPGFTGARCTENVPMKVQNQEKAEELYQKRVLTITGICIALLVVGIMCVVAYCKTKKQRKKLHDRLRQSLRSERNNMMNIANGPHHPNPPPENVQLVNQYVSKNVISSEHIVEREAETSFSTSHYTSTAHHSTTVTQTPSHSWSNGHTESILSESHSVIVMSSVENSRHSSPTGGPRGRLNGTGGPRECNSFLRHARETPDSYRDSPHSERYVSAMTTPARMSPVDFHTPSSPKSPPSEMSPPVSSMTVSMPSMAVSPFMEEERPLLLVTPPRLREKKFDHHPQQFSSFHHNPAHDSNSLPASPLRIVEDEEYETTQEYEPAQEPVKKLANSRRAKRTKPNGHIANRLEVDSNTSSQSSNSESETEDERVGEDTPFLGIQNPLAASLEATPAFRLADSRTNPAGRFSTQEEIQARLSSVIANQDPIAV
Chain of Neurogenic locus notch homolog protein 3 (Homo sapiens) (Q9UM47 whole entry, looked up): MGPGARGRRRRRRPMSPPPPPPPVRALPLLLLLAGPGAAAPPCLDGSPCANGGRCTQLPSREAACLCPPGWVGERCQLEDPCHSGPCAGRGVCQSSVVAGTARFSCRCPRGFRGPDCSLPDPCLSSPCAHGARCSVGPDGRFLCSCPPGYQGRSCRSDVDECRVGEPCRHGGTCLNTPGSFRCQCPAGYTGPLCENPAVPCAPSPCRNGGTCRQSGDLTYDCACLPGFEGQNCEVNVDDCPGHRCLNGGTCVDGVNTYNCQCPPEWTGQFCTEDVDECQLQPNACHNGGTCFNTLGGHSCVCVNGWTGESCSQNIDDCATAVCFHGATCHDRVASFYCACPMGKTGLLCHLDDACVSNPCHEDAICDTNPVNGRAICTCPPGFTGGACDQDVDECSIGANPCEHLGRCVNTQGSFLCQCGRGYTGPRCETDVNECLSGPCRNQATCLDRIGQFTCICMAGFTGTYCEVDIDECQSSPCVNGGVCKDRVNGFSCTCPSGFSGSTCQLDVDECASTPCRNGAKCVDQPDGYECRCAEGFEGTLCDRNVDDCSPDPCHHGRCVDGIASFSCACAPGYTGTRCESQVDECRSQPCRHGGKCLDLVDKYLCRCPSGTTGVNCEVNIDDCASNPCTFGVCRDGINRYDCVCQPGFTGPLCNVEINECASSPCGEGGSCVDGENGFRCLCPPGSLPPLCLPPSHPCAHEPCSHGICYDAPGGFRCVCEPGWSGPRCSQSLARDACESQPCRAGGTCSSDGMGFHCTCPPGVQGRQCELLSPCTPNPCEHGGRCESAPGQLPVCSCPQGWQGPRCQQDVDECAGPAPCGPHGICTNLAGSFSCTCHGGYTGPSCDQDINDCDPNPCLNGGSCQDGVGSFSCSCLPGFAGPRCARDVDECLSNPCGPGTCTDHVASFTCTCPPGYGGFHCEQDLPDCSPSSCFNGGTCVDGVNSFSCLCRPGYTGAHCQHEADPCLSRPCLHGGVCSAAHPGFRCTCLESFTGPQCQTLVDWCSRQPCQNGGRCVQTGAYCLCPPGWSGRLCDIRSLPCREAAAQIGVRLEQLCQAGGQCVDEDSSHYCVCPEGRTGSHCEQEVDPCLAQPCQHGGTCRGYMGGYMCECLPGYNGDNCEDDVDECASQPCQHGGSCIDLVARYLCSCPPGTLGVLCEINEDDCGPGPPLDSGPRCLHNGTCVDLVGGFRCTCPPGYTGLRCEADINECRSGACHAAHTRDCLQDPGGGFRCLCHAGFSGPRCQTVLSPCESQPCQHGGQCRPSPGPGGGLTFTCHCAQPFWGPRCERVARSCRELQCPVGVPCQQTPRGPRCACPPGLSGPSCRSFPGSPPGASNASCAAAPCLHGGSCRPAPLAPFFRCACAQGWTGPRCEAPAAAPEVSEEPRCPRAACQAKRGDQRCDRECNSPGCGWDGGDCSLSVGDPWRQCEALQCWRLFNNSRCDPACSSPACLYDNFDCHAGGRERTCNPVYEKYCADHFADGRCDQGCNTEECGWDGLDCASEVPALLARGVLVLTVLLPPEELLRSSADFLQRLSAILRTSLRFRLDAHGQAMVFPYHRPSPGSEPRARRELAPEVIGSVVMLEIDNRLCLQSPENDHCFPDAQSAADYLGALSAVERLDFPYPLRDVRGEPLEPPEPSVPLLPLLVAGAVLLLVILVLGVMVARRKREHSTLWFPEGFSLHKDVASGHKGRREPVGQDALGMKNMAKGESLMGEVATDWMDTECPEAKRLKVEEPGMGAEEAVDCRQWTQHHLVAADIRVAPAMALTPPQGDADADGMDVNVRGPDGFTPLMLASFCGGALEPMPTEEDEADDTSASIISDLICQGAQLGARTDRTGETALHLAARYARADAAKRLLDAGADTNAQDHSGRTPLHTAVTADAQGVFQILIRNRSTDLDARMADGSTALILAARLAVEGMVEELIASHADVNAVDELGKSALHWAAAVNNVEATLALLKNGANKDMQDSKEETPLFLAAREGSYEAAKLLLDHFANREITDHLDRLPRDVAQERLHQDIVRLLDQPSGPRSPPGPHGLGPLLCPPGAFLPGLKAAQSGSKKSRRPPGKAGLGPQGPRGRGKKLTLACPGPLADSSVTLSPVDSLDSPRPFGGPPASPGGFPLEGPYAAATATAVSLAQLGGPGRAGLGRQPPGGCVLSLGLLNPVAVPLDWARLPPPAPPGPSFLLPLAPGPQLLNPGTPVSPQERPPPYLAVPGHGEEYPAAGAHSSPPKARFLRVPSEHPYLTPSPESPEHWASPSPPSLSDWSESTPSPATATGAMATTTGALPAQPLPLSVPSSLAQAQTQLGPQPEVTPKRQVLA

Compound	composite z-score [1]	composite z-score [2]	composite z-score [3]	composite z-score [4]	composite z-score [5]	composite z-score [6]	composite z-score [7]	z-score [8]	composite z-score [9]	composite z-score [10]	composite z-score [11]	z-score [12]	z-score [13]	z-score [14]	composite z-score [15]	z-score [16]	composite z-score [17]	composite z-score [18]	composite z-score [19]	composite z-score [20]
COc1ccc([Si](C)(C)[C@@H]2[C@@H](CC(=O)N(CCO)Cc3ccccc3)O[C@]3(C(=O)N(Cc4cccc(N5CCC5=O)c4)c4ccccc43)[C@H]2C)cc1	-0.113	0.861	-0.116	0.434	0.205	0.712	1.13	-0.645 (inactive)	0.147	0.0373	1.56	-1.16 (inactive)	0.463 (inactive)	1.61 (inactive)	1.57	1.48 (inactive)	-0.17	1.33	0.941	-0.135
CCN1C(C)=C(C(=O)OC)[C@@H](c2ccccc2)N2C(=O)[C@](O)(C(=O)OC)[C@@H](c3ccccc3)C(C(C)=O)=C12	-0.0393	-0.0183	-0.0621	0.391	0.991	-0.485	0.913	-1.88 (inactive)	0.283	-0.262	-0.107	-3.56 (inactive)	-3.03 (inactive)	-2.26 (inactive)	0.241	0.556 (inactive)	0.0417	0.506	0.768	0.186
CO[C@H]1COC(=O)[C@H](C)COC(=O)[C@H](Cc2ccccc2)NC(=O)CC=C[C@H]1C	0.34	0.355	-0.167	-0.106	-0.889	-0.339	-0.942	-0.412 (inactive)	0.0716	-0.455	-0.0111	0.43 (inactive)	-0.854 (inactive)	-0.798 (inactive)	-0.826	0.195 (inactive)	0.0128	0.952	-0.447	-0.139
CO[C@H]1COC(=O)[C@@H](OCc2ccccc2)C=C[C@H](C)[C@@H](OC)COC(=O)[C@H](OCc2ccccc2)C=C[C@@H]1C	-0.617	-0.144	-0.136	-0.205	-0.893	-0.93	-0.669	-0.23 (inactive)	-0.0171	-0.353	-0.374	-2.92 (inactive)	-2.88 (inactive)	-0.495 (inactive)	-0.233	-0.255 (inactive)	-0.462	0.816	-0.472	-0.188
CO[C@H]1COC(=O)[C@@H](C)NC(=O)CC=C[C@@H](C)[C@H](OC)COC(=O)CC=C[C@@H]1C	-0.691	1.95	-0.229	-0.895	-1.41	-0.615	0.479	-1.32 (inactive)	-0.0849	0.0596	1.55	-1.66 (inactive)	-2.03 (inactive)	-1.67 (inactive)	-0.619	1.25 (inactive)	-0.28	1.52	0.134	-0.299
Cc1ccc(S(=O)(=O)N[C@H]2COC(=O)CC=C[C@H](C)COC(=O)N[C@@H](C)C(=O)CC=C[C@@H]2C)cc1	-0.667	1.16	-0.22	0.168	-0.0113	-0.195	0.527	0.502 (inactive)	0.0218	0.0053	0.67	-0.11 (inactive)	-0.784 (inactive)	0.978 (inactive)	-0.866	0.12 (inactive)	-0.215	1.18	0.354	0.0486
NC(=O)NCC#Cc1ccc2c(c1)[C@]1(C(=O)N2)[C@H](c2ccccc2OCCO)N2[C@H](c3ccccc3)[C@H](c3ccccc3)OC(=O)[C@H]2[C@@H]1C(=O)N1CCN(c2ncccn2)CC1	0.533	0.195	-0.0145	0.499	0.583	1.19	1.07	-0.112 (inactive)	0.315	-0.0994	1.54	1.73 (inactive)	0.0422 (inactive)	4.25 (inactive)	2.7	2.9 (inactive)	0.276	1.17	1.02	-0.0286
C=CCC(OC(C)=O)[C@@H]1[C@@H](N(Cc2cc3ccccc3o2)C(=O)c2ccc(C)cc2)c2cc(OCCCO)ccc2N1C(=O)c1ccc2ccccc2n1 (stereo not given in full)	0.216	0.189	-0.187	0.394	0.191	-0.019	-0.323	-0.508 (inactive)	0.113	0.107	0.207	-0.0537 (inactive)	-0.518 (inactive)	-0.391 (inactive)	0.285	2.74 (inactive)	-0.168	0.11	0.197	-0.129
COc1cccc([C@H]2N[C@H](C(=O)O)CC[C@@H]2C)c1	-0.356	0.0291	-0.0885	-0.42	0.238	-0.0739	-0.212	-0.0831 (inactive)	0.425	-0.127	-0.158	-0.535 (inactive)	-0.823 (inactive)	0.48 (inactive)	0.0605	0.395 (inactive)	-0.23	0.002	0.202	-0.139
